According to ChEMBL document CHEMBL1961873, “Compounds: GSK PKIS; Assays: Nanosyn kinase panel” (2012):

Legend:
[1] = target: T1, Aurora kinase A (Homo sapiens) (UniProt O14965); details: at 1 µM;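 note: values are mean percent inhibition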
T1 sequence (whole entry): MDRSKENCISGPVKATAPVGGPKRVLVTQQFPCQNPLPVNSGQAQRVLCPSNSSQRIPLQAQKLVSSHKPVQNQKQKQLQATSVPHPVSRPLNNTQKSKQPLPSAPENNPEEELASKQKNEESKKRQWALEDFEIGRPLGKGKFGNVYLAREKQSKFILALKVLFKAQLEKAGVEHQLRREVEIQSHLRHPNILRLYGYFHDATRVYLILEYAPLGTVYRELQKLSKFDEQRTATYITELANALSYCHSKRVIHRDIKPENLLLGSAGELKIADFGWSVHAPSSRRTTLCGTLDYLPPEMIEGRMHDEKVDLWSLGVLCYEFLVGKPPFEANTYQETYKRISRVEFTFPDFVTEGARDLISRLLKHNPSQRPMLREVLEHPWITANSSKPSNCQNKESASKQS

[2] = target: Aurora kinase B (Homo sapiens) (UniProt Q96GD4); details: at 0.1 µM
Aurora kinase B (Homo sapiens), sequence (Q96GD4 whole entry): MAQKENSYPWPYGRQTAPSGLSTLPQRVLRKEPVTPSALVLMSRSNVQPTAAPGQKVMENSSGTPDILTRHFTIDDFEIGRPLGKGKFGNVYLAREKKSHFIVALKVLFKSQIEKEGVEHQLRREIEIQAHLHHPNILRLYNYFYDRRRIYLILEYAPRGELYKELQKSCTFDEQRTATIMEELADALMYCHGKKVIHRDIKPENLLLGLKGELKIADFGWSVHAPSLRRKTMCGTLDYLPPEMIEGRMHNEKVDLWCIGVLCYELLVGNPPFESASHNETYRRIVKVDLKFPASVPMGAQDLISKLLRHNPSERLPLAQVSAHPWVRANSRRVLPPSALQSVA

[3] = target: Aurora kinase B (Homo sapiens) (UniProt Q96GD4); details: at 1 µM
[4] = target: T2, Aurora kinase C (Homo sapiens) (UniProt Q9UQB9); details: at 0.1 µM
T2 sequence (whole entry): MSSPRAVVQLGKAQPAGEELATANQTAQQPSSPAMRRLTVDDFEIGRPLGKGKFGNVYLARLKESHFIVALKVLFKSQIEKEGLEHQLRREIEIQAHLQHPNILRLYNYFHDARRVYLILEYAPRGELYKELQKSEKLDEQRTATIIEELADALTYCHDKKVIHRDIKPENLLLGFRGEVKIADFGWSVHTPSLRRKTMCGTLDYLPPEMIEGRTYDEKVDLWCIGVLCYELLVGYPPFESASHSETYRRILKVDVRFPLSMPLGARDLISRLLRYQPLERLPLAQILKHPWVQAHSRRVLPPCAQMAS

[5] = target: T2, Aurora kinase C (Homo sapiens); details: at 1 µM
[6] = target: Serine/threonine-protein kinase 10 (Homo sapiens) (UniProt O94804); details: at 0.1 µM
Serine/threonine-protein kinase 10 (Homo sapiens), sequence (O94804 whole entry, looked up): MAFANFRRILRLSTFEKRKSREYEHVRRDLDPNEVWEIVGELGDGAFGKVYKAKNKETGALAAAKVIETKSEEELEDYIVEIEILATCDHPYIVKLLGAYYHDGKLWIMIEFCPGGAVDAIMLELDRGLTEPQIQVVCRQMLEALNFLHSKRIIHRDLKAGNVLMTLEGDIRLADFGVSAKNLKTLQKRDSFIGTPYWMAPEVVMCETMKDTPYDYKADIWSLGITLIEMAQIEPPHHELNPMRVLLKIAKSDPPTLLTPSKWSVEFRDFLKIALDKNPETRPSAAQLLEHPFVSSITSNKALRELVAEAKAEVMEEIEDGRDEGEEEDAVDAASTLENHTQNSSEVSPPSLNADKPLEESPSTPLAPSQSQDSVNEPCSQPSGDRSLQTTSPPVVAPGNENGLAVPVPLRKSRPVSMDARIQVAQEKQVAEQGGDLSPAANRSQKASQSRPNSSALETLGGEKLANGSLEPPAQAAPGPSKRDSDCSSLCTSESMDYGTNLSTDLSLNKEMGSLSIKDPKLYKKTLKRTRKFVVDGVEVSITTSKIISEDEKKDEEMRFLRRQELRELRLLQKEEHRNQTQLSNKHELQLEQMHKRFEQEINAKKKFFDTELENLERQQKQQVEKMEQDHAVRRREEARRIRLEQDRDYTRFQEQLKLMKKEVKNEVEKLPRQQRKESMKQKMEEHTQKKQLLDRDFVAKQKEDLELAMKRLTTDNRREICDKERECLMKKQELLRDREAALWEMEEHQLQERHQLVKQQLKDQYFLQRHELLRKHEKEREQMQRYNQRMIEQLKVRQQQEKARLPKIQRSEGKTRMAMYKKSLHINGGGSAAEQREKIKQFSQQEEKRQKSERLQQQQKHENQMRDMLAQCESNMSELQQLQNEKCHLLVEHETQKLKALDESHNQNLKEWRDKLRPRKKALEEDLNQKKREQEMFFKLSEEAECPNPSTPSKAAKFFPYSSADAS

[7] = target: Serine/threonine-protein kinase 10 (Homo sapiens) (UniProt O94804); details: at 1 µM
[8] = target: T3, Mitogen-activated protein kinase kinase kinase kinase 2 (Homo sapiens) (UniProt Q12851); details: at 0.1 µM
T3 sequence (whole entry): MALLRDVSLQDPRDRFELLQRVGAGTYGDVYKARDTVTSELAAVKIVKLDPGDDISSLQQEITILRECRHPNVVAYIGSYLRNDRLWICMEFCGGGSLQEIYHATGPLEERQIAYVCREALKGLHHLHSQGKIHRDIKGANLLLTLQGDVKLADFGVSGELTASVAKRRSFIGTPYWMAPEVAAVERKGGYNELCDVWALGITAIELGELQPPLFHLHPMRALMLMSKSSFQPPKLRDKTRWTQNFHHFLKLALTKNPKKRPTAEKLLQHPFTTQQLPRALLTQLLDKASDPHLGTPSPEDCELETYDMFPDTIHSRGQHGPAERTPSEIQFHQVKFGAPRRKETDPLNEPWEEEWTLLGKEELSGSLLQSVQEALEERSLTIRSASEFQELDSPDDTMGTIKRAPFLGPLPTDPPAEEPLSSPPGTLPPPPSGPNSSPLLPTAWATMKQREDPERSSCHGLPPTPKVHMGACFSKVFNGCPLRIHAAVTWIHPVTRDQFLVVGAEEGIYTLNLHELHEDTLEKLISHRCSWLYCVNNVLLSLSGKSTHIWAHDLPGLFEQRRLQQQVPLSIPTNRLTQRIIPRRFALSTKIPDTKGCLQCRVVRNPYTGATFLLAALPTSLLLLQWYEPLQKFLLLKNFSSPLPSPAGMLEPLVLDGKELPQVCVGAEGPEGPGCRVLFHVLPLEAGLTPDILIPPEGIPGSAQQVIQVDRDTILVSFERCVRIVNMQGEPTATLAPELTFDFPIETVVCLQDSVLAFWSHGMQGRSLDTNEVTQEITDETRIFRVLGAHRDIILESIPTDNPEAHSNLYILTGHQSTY

[9] = target: T3, Mitogen-activated protein kinase kinase kinase kinase 2 (Homo sapiens); details: at 1 µM
[10] = target: Mitogen-activated protein kinase kinase kinase kinase 4 (Homo sapiens) (UniProt O95819); details: at 0.1 µM
Mitogen-activated protein kinase kinase kinase kinase 4 (Homo sapiens), sequence (O95819 2-1239 limits assumed): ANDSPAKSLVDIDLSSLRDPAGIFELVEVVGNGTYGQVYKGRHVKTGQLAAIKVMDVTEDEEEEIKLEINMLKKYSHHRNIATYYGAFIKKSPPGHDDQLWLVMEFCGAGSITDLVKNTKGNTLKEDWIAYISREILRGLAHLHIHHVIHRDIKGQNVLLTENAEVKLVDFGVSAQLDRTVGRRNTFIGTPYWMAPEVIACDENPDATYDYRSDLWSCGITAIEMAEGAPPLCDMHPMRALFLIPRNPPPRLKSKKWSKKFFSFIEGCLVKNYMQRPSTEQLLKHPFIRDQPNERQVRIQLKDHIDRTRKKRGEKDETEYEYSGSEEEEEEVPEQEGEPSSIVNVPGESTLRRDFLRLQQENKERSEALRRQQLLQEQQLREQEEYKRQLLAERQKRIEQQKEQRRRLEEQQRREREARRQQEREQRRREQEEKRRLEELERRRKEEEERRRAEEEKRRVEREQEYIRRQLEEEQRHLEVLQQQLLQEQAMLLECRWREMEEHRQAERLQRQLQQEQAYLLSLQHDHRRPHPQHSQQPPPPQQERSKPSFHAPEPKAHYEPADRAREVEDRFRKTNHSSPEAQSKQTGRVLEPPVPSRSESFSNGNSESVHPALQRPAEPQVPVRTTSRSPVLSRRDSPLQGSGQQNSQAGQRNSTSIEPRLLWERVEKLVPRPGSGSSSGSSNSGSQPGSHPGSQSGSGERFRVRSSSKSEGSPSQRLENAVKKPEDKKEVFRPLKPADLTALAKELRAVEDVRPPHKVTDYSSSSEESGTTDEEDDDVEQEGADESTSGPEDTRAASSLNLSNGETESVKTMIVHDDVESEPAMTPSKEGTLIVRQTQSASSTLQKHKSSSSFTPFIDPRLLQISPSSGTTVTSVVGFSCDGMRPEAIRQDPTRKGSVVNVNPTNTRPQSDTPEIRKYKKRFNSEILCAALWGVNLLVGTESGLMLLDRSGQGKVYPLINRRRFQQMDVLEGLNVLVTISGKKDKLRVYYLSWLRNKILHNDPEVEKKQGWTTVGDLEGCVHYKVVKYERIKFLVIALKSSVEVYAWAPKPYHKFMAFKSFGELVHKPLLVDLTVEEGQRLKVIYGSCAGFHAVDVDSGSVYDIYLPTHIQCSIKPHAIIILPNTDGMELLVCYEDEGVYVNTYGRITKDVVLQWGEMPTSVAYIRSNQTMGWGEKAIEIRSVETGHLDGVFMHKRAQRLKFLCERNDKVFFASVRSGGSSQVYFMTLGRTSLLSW

Structure (SMILES)	inhibition [1]	inhibition [2]	inhibition [3]	inhibition [4]	inhibition [5]	inhibition [6]	inhibition [7]	inhibition [8]	inhibition [9]	inhibition [10]
CCn1c(-c2nonc2N)nc2c(C#CC(C)(C)O)nc(O[C@@H](CN)c3ccccc3)cc21	5.65%	0.38%	6.56%	-0.63%	1.38%	1.16%	19.8%	4.66%	24.8%	2.87%
CCn1c(-c2nonc2N)nc2c(C#CC(C)(C)O)ncc(OCC3CCNCC3)c21	3.09%	-0.07%	0.45%	-3.33%		3.91%	13.6%	1.42%	1.95%	4.98%
Cc1cc(-c2ccco2)cc(C)c1/C=C/c1cncc(-c2nn[nH]n2)c1	20%	0%	3.63%	-0.32%	7.33%	2.24%	2.3%	1.39%	1.37%	1.07%
NS(=O)(=O)c1ccc(-c2ccc3c(NC(=O)C4CC4)n[nH]c3c2)cc1	15.3%	3.22%	0.63%	1.15%	14.4%	4.04%	5.59%	-0.26%	2.11%	3.77%
CCn1c(-c2nonc2N)nc2c(C#CC(C)(C)O)ncc(OC[C@@H]3CCCN3)c21	1.08%	-1.36%	0.87%	1.23%	1.45%	-0.11%	5.64%	2.41%	3.31%	0.39%
COc1cc2c(cc1Nc1nc(Nc3ccsc3C(N)=O)c3cc[nH]c3n1)N(C(=O)CN(C)C)CCC2		0.75%	2.92%	1.46%	2.53%	11.4%	17.4%	1.63%	11.8%	9.31%
Nc1nonc1-c1nc2cnccc2n1C1CCCCC1	5.79%	0.62%	7.52%	-0.66%	5.22%	0.39%	18.4%	3.87%	20.4%	6.25%
COc1cc(C=NNc2ncnc3c2cnn3Cc2ccccc2)ccc1O	25.6%	2.52%	34.4%	1.25%	10.6%	-4.65%	5.71%	0.89%	4.63%	-1.52%
Fc1ccc(-c2ncn(C3CCNCC3)c2-c2ccnc(Oc3ccccc3)n2)cc1	-2.89%	-0.82%	1.75%	-4.42%	-1.24%	6.38%	8.33%	1.61%	4.65%	1.76%
COc1cccc(-n2ncc3c(N/N=C/c4ccncc4)ncnc32)c1	73.8%	7.94%	43.1%	7.33%	61.4%	5.83%	33.5%	2.12%	7.06%	20.1%
COc1cccc(COc2cc(-n3cnc4ccccc43)sc2C(N)=O)c1	2.21%	-1.57%	1.15%	1.58%	3.73%	4.63%	39.4%	1.4%	7.04%	1.37%
CCn1c(-c2nonc2N)nc2c(C#CCN)ncc(OCCCN)c21	5.16%	4.99%	6.36%	3.54%	-8.09%	4.42%	11.3%	3.61%	4.55%	1.78%
NC(=O)c1sc(-n2cnc3cc(C(F)(F)F)ccc32)cc1OCc1ccccc1Br	2.05%	-0.8%	2.44%	1.36%	4.02%	7.36%	34.7%	1.32%	5.29%	3.11%
NS(=O)(=O)c1ccc(N/C=C2\C(=O)Nc3ccc4ncsc4c32)cc1	80.2%	19.6%	55.2%	22.5%	79.2%	5.85%	16.2%	12.8%	52.1%	55.1%
